Potency data for twelve compounds are collected here from PubChem BioAssay (NCATS).

The structures appear in SMILES notation. Records with an inconclusive call do not appear. The source made the active and inactive calls. Calls come from the whole dose curve; as a rule, active = well fitted curve in the direction sought with a large enough effect; inconclusive = small, poorly fitted or top-dose-only effect, or another doubt; inactive = no such curve, though single readings can be large; an effect the other way counts as inactive or inconclusive.

Test [1] can be described thus: Quantitative High-Throughput drug screen in 47 multiple myeloma cell lines against the NCATS MIPE library collection: KMM1_JCRB cell viability assay (AID 1918960). Note: nearly all actives have a fitted effect of over 30% in size. The essentials:
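Luminescence from CellTiter-Glo, taken after 5 min at room temperature, reports cellular ATP as viability. Cells (500 per well) had been treated 48 h at 37 °C with MIPE 4.0 compounds, scaled between DMSO and medium-only controls.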

Test [2] can be described thus: Quantitative High-Throughput drug screen in 47 multiple myeloma cell lines against the NCATS MIPE library collection: KHM11_PLB cell viability assay (AID 1918962). Note: nearly all actives have a fitted effect of over 35% in size. The essentials: (§1)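 Myeloma cell lines, 500 cells per well, exposed to MIPE 4.0 library compounds for 48 h at 37C, 5% CO2. Viability from ATP by CellTiter-Glo luminescence; normalised to DMSO (100%) and media-only (0%) wells.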

The nature of test [3]: Quantitative High-Throughput drug screen in 47 multiple myeloma cell lines against the NCATS MIPE library collection: JIM3_ECACC cell viability assay (AID 1918963; note: nearly all actives have a fitted effect of over 35% in size). The essentials: as §1
Test [4] is described as follows: Quantitative High-Throughput drug screen in 47 multiple myeloma cell lines against the NCATS MIPE library collection: JIM1_ECACC cell viability assay (AID 1918964). The essentials:
(§2)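 Inhibition of cell viability is measured here. Each line was plated at 500 cells per well, treated with MIPE 4.0 drugs, kept 48 hours at 37C, then assayed for ATP content by CellTiter-Glo luminescence.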

Test [5] is described as follows: Quantitative High-Throughput drug screen in 47 multiple myeloma cell lines against the NCATS MIPE library collection: H1112_PLB cell viability assay (AID 1918967; note: nearly all actives have a fitted effect of over 30% in size). The essentials:
as §2

The nature of test [6]: Quantitative High-Throughput drug screen in 47 multiple myeloma cell lines against the NCATS MIPE library collection: KMS27_JCRB cell viability assay (AID 1918970). Note: nearly all actives have a fitted effect of over 30% in size. The essentials:
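ATP-based viability (CellTiter-Glo luminescence) is measured in cells treated 48 h with approved and investigational drugs at 37 °C. Controls are DMSO-only wells for full viability and media-only wells for none.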

Test [7] in a line: Quantitative High-Throughput drug screen in 47 multiple myeloma cell lines against the NCATS MIPE library collection: KMS12BM_JCRB cell viability assay (AID 1918971). Note: nearly all actives have a fitted effect of over 35% in size. The essentials:
(§3)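 Luminescent ATP measurement with CellTiter-Glo gives viability, scaled between DMSO-only wells (100%) and media-only wells (0%). Cells, 500 per well, faced library compounds for 48 hours at 37C.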

The nature of test [8]: Quantitative High-Throughput drug screen in 47 multiple myeloma cell lines against the NCATS MIPE library collection: KMS12PE_JCRB cell viability assay (AID 1918972). Note: nearly all actives have a fitted effect of over 30% in size. The essentials: as §1
Test [9] is described as follows: Quantitative High-Throughput drug screen in 47 multiple myeloma cell lines against the NCATS MIPE library collection: KMS26_JCRB cell viability assay (AID 1918975). Note: nearly all actives have a fitted effect of over 45% in size. The essentials:
as §3

The nature of test [10]: Quantitative High-Throughput drug screen in 47 multiple myeloma cell lines against the NCATS MIPE library collection: MOLP8_DSMZ cell viability assay (AID 1918977). Note: nearly all actives have a fitted effect of over 45% in size. The essentials: (§4)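 500 cells/well per myeloma line exposed to pinned MIPE 4.0 compounds for 48 h at 37 °C, 5% CO2. Viability read as ATP by CellTiter-Glo luminescence, normalised to DMSO-only (100%) and media-only (0%) wells.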

Test [11] can be described thus: Quantitative High-Throughput drug screen in 47 multiple myeloma cell lines against the NCATS MIPE library collection: MM1S_ATCC cell viability assay (AID 1918980). Note: nearly all actives have a fitted effect of over 45% in size. The essentials: as §4
Test [12] is described as follows: Quantitative High-Throughput drug screen in 47 multiple myeloma cell lines against the NCATS MIPE library collection: INA6_PLB cell viability assay (AID 1918965; note: nearly all actives have a fitted effect of over 55% in size). The essentials: as §1
Test [13] in a line: Quantitative High-Throughput drug screen in 47 multiple myeloma cell lines against the NCATS MIPE library collection: JJN3_DSMZ cell viability assay (AID 1918966; note: nearly all actives have a fitted effect of over 50% in size). The essentials:
as §2

A short description of test [14]: Quantitative High-Throughput drug screen in 47 multiple myeloma cell lines against the NCATS MIPE library collection: Karpas25_ECACC cell viability assay (AID 1918968; note: nearly all actives have a fitted effect of over 35% in size). The essentials: as §2
A short description of test [15]: Quantitative High-Throughput drug screen in 47 multiple myeloma cell lines against the NCATS MIPE library collection: KMS20_JCRB cell viability assay (AID 1918973). Note: nearly all actives have a fitted effect of over 45% in size. The essentials:
as §2

Test [16] in a line: Quantitative High-Throughput drug screen in 47 multiple myeloma cell lines against the NCATS MIPE library collection: KMS21BM_JCRB cell viability assay (AID 1918974). To be noted: ATP luminescence, 48 h; viability: at 45.8 µM (top of the series) unless noted. The essentials: as §2
Test [17] is described as follows: Quantitative High-Throughput drug screen in 47 multiple myeloma cell lines against the NCATS MIPE library collection: NCIH929_DSMZ cell viability assay (AID 1918978). Note: nearly all actives have a fitted effect of over 35% in size. The essentials:
as §4

Test [18] can be described thus: Quantitative High-Throughput drug screen in 47 multiple myeloma cell lines against the NCATS MIPE library collection: OCIMY1_PLB cell viability assay (AID 1918979). Note: nearly all actives have a fitted effect of over 35% in size. The essentials: as §4
Test [19] is described as follows: Quantitative High-Throughput drug screen in 47 multiple myeloma cell lines against the NCATS MIPE library collection: MMM1_PLB cell viability assay (AID 1918976). Note: nearly all actives have a fitted effect of over 35% in size. The essentials: as §4
Test [20] can be described thus: Quantitative High-Throughput drug screen in 47 multiple myeloma cell lines against the NCATS MIPE library collection: Karpas417_ECACC cell viability assay (AID 1918961). To be noted: Karpas417 myeloma viability, CellTiter-Glo ATP luminescence, 48 h; viability (% of DMSO): at 45.8 µM (top of the series). The essentials: as §1
(In general: Cellular ATP, detected with luciferase, serves as a proxy for viable cell number.)
Potency is the fitted concentration of half-maximal effect.

In the case of `Cn1c(CNc2ccc(C(=N)N)cc2)nc2cc(C(=O)N(CCC(=O)O)c3ccccn3)ccc21`, the Potency entry in [1], in [2], in test [3], in test [4], in [5] and in [6] was “inactive” throughout. Moreover, the Potency result in test [7], in test [8], in [9] and in [10] was “inactive” each time. Further, in [11], the Potency was 14.4 µM (active).
`COc1cc(C(C)C)c2c(c1)S(=O)(=O)N(COc1cc(=O)n3cccc(OCCN4CCCCC4)c3n1)C2=O`: the Potency is 26.4 µM (active) in [1]; 18.7 µM (active) in [3]; 18.7 µM (active) in test [4]; 13.2 µM (active) in [12]; 5.26 µM (active) in test [13]; 14.8 µM (active) in [5]. Also, the Potency in test [14] was 13.2 µM (active); in [6], 18.7 µM (active); in [8], 23.5 µM (active); in test [15], 18.7 µM (active); in [16], 18.7 µM (active); in [17], 20.9 µM (active). In test [11], the Potency was 11.8 µM (active). The Potency result in [18] was “inactive”.
For the compound `N#Cc1c(O)c2c(-c3ccc(-c4ccccc4O)cc3)csc2[nH]c1=O`, the Potency entry in test [1], in test [3], in test [12], in [5], in test [14] and in [6] was “inactive” each time. Moreover, the Potency entry in test [8], in test [9], in test [10] and in test [18] was “inactive” each time. The Potency is 5.26 µM (active) in test [7] and 16.6 µM (active) in [11].
Take `O=C(O)CCCc1c[nH]c2ccccc12`: the Potency result in test [1], in test [3], in test [12], in test [5], in test [14] and in test [6] was “inactive” in each case. The Potency result in [8], in [9], in [10], in test [17] and in test [18] was “inactive” each time.
As to `C=CCn1c(=O)c2cnc(Nc3ccc(N4CCN(C)CC4)cc3)nc2n1-c1cccc(C(C)(C)O)n1`, the Potency in test [1] was 0.332 µM (active); in test [2] it was 0.833 µM (active); in [3], 0.59 µM (active); in test [12], 0.526 µM (active); in [13] it was 0.743 µM (active); in test [5], 0.469 µM (active). In addition, the Potency in [14] is 0.332 µM (active); in [7], 0.526 µM (active); in test [8], 0.118 µM (active); in test [15], 8.33 µM (active); in [16], 9.35 µM (active); in test [17], 7.43 µM (active). Also, the Potency result in test [19] was “inactive”.
Consider `C[C@@H]1CN(CC(=O)Nc2ccc3c(c2)Cc2cccc(-c4cc(=O)cc(N5CCOCC5)o4)c2S3)C[C@H](C)O1`, for which the Potency in test [1] was 10.5 µM (active); in [3], 13.2 µM (active); in test [12] it was 11.8 µM (active); in test [13], 13.2 µM (active); in test [14] it was 4.18 µM (active); in [6], 18.7 µM (active). The Potency in test [7] is 20.9 µM (active); in [8], 13.2 µM (active); in test [9], 20.9 µM (active); in [17], 5.9 µM (active).
For `Cn1cncc1[C@@](N)(c1ccc(Cl)cc1)c1ccc2c(c1)c(-c1cccc(Cl)c1)cc(=O)n2C`, the Potency in [1] was 9.35 µM (active); in test [3] it was 16.6 µM (active); in test [4] it was 0.935 µM (active); in [12], 4.69 µM (active); in test [13], 8.33 µM (active); in test [14], 4.18 µM (active). For the same compound, the Potency in test [6] was 7.43 µM (active); in test [7], 14.8 µM (active); in [8], 3.32 µM (active); in test [15], 11.8 µM (active); in [16], 16.6 µM (active); in test [19], 14.8 µM (active). In addition, the Potency in test [17] was 5.26 µM (active).
For `NCC(=O)Nc1ccc(-n2nc(C(F)(F)F)cc2-c2ccc3c(ccc4ccccc43)c2)cc1`, the Potency was 5.26 µM (active) in test [1]; 26.4 µM (active) in [2]; 18.7 µM (active) in test [3]; 18.7 µM (active) in test [12]; 20.9 µM (active) in test [13]; 16.6 µM (active) in test [14]. Besides, the Potency was 0.526 µM (active) in test [8], 9.35 µM (active) in [15] and 23.5 µM (active) in [19].
On to `C[C@@H](Oc1cc(-c2cnn(C3CCNCC3)c2)cnc1N)c1c(Cl)ccc(F)c1Cl`, for which the Potency is 2.64 µM (active) in test [20]; 3.72 µM (active) in test [2]; 8.33 µM (active) in test [3]; 3.72 µM (active) in [4]; 4.69 µM (active) in [12]; 8.33 µM (active) in [13]. In addition, the Potency is 11.8 µM (active) in test [5]; 2.35 µM (active) in [14]; 26.4 µM (active) in test [6]; 16.6 µM (active) in test [7]; 6.62 µM (active) in [8]; 8.33 µM (active) in test [16]. For the same compound, the Potency in test [9] was 14.8 µM (active); in [19], 9.35 µM (active); in test [10], 13.2 µM (active); in test [17], 3.32 µM (active); in test [18], 20.9 µM (active).
Consider `COc1cc(C(=O)NS(=O)(=O)c2ccccc2C)ccc1Cc1cn(C)c2ccc(NC(=O)OC3CCCC3)cc12`, for which the Potency result in test [20] and in [4] was “inactive” in each case. Also, the Potency in test [2] is 10.5 µM (active); in test [3] it was 16.6 µM (active); in test [12] it was 10.5 µM (active); in test [14] it was 8.33 µM (active); in [7] it was 26.4 µM (active); in [15] it was 6.62 µM (active). Also, the figures for the Potency in [9], in test [10] and in test [17] were 16.6 µM (active), 18.7 µM (active) and 18.7 µM (active), respectively.
For `Nc1nc(NCCNc2ncc(-n3ccnc3)c(-c3ccc(Cl)cc3Cl)n2)ccc1[N+](=O)[O-]`, the Potency result in [20] was “inactive”. In addition, the Potency in test [2] is 5.26 µM (active); in test [3], 5.26 µM (active); in [12], 1.18 µM (active); in test [13], 6.62 µM (active); in test [14], 1.48 µM (active); in test [15], 9.35 µM (active). Further, the Potency was 16.6 µM (active) in test [9], 16.6 µM (active) in [10] and 2.35 µM (active) in test [11].
On to `CC(=O)Nc1nc(C)c(-c2ccc(Cl)c(S(=O)(=O)NCCO)c2)s1`, for which the Potency in test [20] was 0.132 µM (active); in test [2], 0.935 µM (active); in [3] it was 4.69 µM (active); in test [4], 1.18 µM (active); in test [12] it was 1.05 µM (active); in test [13], 18.7 µM (active). The Potency is 1.18 µM (active) in test [14]; 1.32 µM (active) in test [6]; 18.7 µM (active) in test [7]; 5.26 µM (active) in [8]; 1.18 µM (active) in test [15]; 1.66 µM (active) in test [16]. The Potency is 7.43 µM (active) in test [9], 9.35 µM (active) in test [10], 11.8 µM (active) in test [18] and 1.48 µM (active) in test [11].
